A selection: hits, their analogues and other compounds. The true share with any hit is near 4.1%.
MRP1 act = MRP-1 activation; H69AR cells + doxorubicin, viability rescue, CellTiter-Glo; viability increase, % at 10 µM; 0.61% of 140,000 active;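 active means viability gain under doxorubicin at or above a set limit, the compound median plus 3 SD, cut at about 4.7% in these data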;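 further: MRP-1 overexpressing cells given doxorubicin 25 µM after compound pretreatment; 18-22 h compound pretreatment then 72 h with doxorubicin before readout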
CD11b adhes inh = blocks human CD11b/CD18 adhesion to fibrinogen; P05107+P11215; inhibition, % at 10 µM; K562 CD11b/CD18 adhesion to fibrinogen, ATPlite luminescence; Mn2+ added to activate the integrin; 0.54% of 93,000 active;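 active means primary inhibition of 50% or more at 10 µM, then 40% or more on retest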
Target sequence (P05107 whole entry, looked up, other chains not shown): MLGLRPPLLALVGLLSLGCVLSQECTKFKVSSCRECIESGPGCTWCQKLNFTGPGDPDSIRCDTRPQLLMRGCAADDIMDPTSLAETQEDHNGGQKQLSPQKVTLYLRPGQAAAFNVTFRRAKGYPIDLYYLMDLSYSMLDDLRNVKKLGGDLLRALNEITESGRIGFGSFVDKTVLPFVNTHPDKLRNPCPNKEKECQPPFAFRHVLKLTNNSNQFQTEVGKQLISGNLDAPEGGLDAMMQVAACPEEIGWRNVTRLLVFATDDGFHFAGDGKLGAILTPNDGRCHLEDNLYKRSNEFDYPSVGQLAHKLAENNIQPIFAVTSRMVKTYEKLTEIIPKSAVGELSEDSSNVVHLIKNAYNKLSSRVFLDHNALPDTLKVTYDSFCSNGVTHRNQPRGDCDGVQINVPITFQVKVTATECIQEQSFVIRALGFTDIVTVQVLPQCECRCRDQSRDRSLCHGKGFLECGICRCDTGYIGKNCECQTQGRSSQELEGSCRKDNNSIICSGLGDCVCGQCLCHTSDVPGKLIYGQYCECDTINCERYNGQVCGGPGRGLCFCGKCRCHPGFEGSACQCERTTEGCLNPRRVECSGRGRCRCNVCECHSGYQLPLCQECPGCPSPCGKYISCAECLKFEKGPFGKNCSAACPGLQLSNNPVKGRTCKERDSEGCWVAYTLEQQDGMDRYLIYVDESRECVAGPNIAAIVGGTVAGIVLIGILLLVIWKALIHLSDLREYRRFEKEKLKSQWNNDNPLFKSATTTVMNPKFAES
MRP resist rev = compounds reversing MRP-mediated drug resistance; H69AR cells + 2 uM doxorubicin, CellTiter-Glo, 72 h; differential viability (reversal), % at 10 µM; 0.04% of 85,000 active; AID 602;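 active means viability drop by adding the cancer drug above about 55%, with treated viability meeting a 40% cutoff, limit read from the data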;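 further: larger differential means the compound sensitizes cells more to doxorubicin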
PTK2B oligo ant = antagonists of human Pyk2 oligomerization; Q14289; 0.83% of 99,000 active; z-score (the deposit names both 25 µM and 10 µM); Q293 cells, Pyk2 FERM NanoBiT luminescence; stronger effect = lower value;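 active means Z-score of -3 or lower, scaled per plate to the spread of control and sample wells; inactive means z-score above -3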;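 further: negative z-score means lost luminescence so less FERM oligomerization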
Mac1 fbg enh = increases human CD11b/CD18 adhesion to fibrinogen | P05107+P11215 | K562 CD11b/CD18 adhesion to fibrinogen, ATPlite luminescence | activation, % at 10 µM | 0.07% of 93,000 active | AID 1499;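 active means 10 µM primary screen giving 50% or more activity, confirmed by 40% or more on retest at that dose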
Cav3 T inh = human Cav3.2 channel inhibition, primary screen; O95180; Cav3.2-expressing cells, Fluo-4 calcium fluorescence FDSS; stronger effect = lower value; 4% of 100,000 active; B-score at 10 µM; AID 449739;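 active means single-dose well whose peak fluorescence ratio is a statistical outlier from its plate by either plate-standardised score or position-corrected B-score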
Hits are given with their value.

Screening CN(C(=O)CSc1ncccc1C(=O)O)c1ccccc1 returned MRP1 act inactive, CD11b adhes inh inactive, MRP resist rev inactive, PTK2B oligo ant inactive, Mac1 fbg enh inactive and Cav3 T inh -3.5.
Screening CCN(CC)CCN1C(=O)C(=O)/C(=C(/O)c2ccc(F)cc2)C1c1cccnc1 (stereo unspecified) returned MRP1 act inactive, CD11b adhes inh inactive, MRP resist rev inactive and Mac1 fbg enh inactive.
Screening COc1cc(OC)cc(C(=O)N(Cc2nc(-c3cccc(C)c3)no2)C(C)C)c1 returned MRP1 act inactive, CD11b adhes inh inactive, MRP resist rev inactive, PTK2B oligo ant inactive, Mac1 fbg enh inactive and Cav3 T inh -6.71.
Nc1c(C(=O)c2ccc(F)cc2)oc2ccccc12 was read as MRP1 act inactive, MRP resist rev inactive, PTK2B oligo ant inactive and Cav3 T inh inactive.
For CCc1nnc(NC(=O)CSc2nnc(-c3ccccc3O)n2-c2ccc(C)cc2C)s1 the results were MRP1 act inactive, CD11b adhes inh inactive, PTK2B oligo ant -3.78, Mac1 fbg enh inactive and Cav3 T inh -8.96.
Screening COc1cc2cc(CN(Cc3ccc4c(c3)OCO4)C(=O)c3ccco3)c(=O)[nH]c2cc1OC returned MRP resist rev inactive, PTK2B oligo ant inactive and Cav3 T inh inactive.
For Cc1cccc(N2CCN(C(c3ccccc3)c3nnnn3C(C)(C)C)CC2)c1C (stereo unspecified) the results were MRP1 act inactive, MRP resist rev inactive and PTK2B oligo ant inactive.
CCC(c1nnc(SCC(=O)NCC2CCCO2)n1Cc1ccccc1)N(C)C (stereo unspecified) was read as MRP resist rev inactive, PTK2B oligo ant inactive and Cav3 T inh inactive.
`Cc1cc(Nc2ccccc2)nc(NCc2ccccc2)n1` gave MRP1 act inactive, CD11b adhes inh inactive and Mac1 fbg enh inactive.
`CC(NC(=O)c1cc(-c2cccs2)on1)c1ccccc1` (stereo unspecified) gave MRP1 act inactive, CD11b adhes inh inactive, MRP resist rev inactive, PTK2B oligo ant inactive, Mac1 fbg enh inactive and Cav3 T inh inactive.
`O=C1CN2C(=Nc3ccc(Cl)cc3C2c2ccccc2)CN1` (stereo unspecified) gave MRP1 act inactive, CD11b adhes inh inactive, MRP resist rev inactive, PTK2B oligo ant inactive, Mac1 fbg enh inactive and Cav3 T inh inactive.
For CCOC(=O)Cn1c(S(=O)(=O)Cc2ccc(F)cc2)nc(-c2ccccc2)c1-c1ccccc1 the results were MRP1 act inactive, PTK2B oligo ant inactive and Cav3 T inh inactive.
CN(C)S(=O)(=O)N(CC(=O)Nc1ccc2ccccc2c1)c1ccccc1 was read as MRP1 act inactive, MRP resist rev inactive, PTK2B oligo ant inactive and Cav3 T inh -9.53.
For COc1cc(C)ccc1N(CCCN1C(=O)c2cccc3cccc(c23)C1=O)C(=O)c1cccs1 the results were MRP1 act 8.7, CD11b adhes inh inactive and Mac1 fbg enh inactive.
Cc1ccc(C)c2[nH]c(=O)c(CN(Cc3ccco3)S(=O)(=O)c3ccc4c(c3)OCCO4)cc12 was read as MRP1 act 5.4, CD11b adhes inh inactive, MRP resist rev inactive, PTK2B oligo ant inactive, Mac1 fbg enh inactive and Cav3 T inh inactive.
O=C(COC(=O)C12CC3CC(CC(C3)C1)C2)Nc1ccc(OC(F)F)cc1 was read as MRP1 act inactive, CD11b adhes inh inactive, PTK2B oligo ant inactive, Mac1 fbg enh inactive and Cav3 T inh -6.2.
`c1ccc2c(c1)OCC(CNc1ncnc3sccc13)O2` (stereo unspecified) gave MRP1 act inactive, CD11b adhes inh 99.9 and Mac1 fbg enh inactive.
`C=CCO/N=C(/C)c1c(O)c(CC)c(-c2ccccc2)n(-c2ccccc2)c1=O` gave MRP1 act inactive, MRP resist rev inactive, PTK2B oligo ant inactive and Cav3 T inh -7.3.
`CCOC(=O)c1cc2oc(C(c3nnnn3C3CCCCC3)N3CCOCC3)cc2[nH]1` (stereo unspecified) gave MRP1 act inactive, MRP resist rev inactive, PTK2B oligo ant inactive and Cav3 T inh -3.5.
CC(C)OC(=O)CSc1nnc2n1C(C)(C)Cc1ccccc1-2 was read as MRP1 act 181.0, CD11b adhes inh inactive, PTK2B oligo ant inactive, Mac1 fbg enh inactive and Cav3 T inh inactive.
`Clc1ccc(-c2noc(CSc3nnc(-c4ccncc4)n3-c3ccccc3)n2)cc1` gave MRP1 act inactive, CD11b adhes inh inactive, MRP resist rev inactive, PTK2B oligo ant inactive, Mac1 fbg enh inactive and Cav3 T inh -4.9.
CC(=O)Nc1ccc(S(=O)(=O)N2CCc3c(Cl)cccc3C2)cc1 was read as MRP1 act inactive, CD11b adhes inh inactive, MRP resist rev inactive, Mac1 fbg enh inactive and Cav3 T inh -4.3.
Screening c1ccc(NCc2nc(-c3ccccc3)no2)cc1 returned MRP1 act inactive, CD11b adhes inh inactive, MRP resist rev inactive, PTK2B oligo ant inactive, Mac1 fbg enh inactive and Cav3 T inh inactive.
`CCCNc1nc(C)cc(-c2cc(C(=O)NC3CCCC3)on2)n1` gave Cav3 T inh inactive.
Screening CC(C)CN(CC(C)C)S(=O)(=O)c1cc([N+](=O)[O-])ccc1N1CCCCCC1 returned MRP1 act inactive, PTK2B oligo ant inactive and Cav3 T inh -5.2.
Screening O=C1NC(=O)/C(=C\c2ccc(Oc3ccc([N+](=O)[O-])cn3)cc2)S1 returned MRP1 act inactive, CD11b adhes inh inactive and Mac1 fbg enh inactive.
`COC(=O)/C(C(C)=O)=C(\C=C\N(C)C)N(C)C` gave MRP1 act inactive, CD11b adhes inh inactive, MRP resist rev inactive, PTK2B oligo ant inactive, Mac1 fbg enh inactive and Cav3 T inh inactive.
Screening CCOC(=O)c1ccc(S(=O)(=O)Nc2ccc3cn[nH]c3c2)cc1 returned MRP1 act inactive, MRP resist rev inactive, PTK2B oligo ant -3 and Cav3 T inh inactive.
Screening Cc1nc2c(=O)[nH]c(=S)n(C)c2nc1C returned MRP1 act inactive.
For CC1=NN(C(=O)c2ccc(Cn3cc(Br)c([N+](=O)[O-])n3)o2)C(O)(C(F)(F)F)C1 (stereo unspecified) the results were MRP1 act inactive.
`CCCc1cc(=O)[nH]c(SCc2cccc(C)c2)n1` gave MRP1 act inactive, CD11b adhes inh inactive, MRP resist rev inactive, PTK2B oligo ant inactive, Mac1 fbg enh inactive and Cav3 T inh inactive.
O=C(CN1C(=O)C2(OCCO2)c2ccccc21)c1ccc(Br)cc1 was read as MRP1 act inactive, CD11b adhes inh inactive, MRP resist rev inactive, PTK2B oligo ant inactive, Mac1 fbg enh inactive and Cav3 T inh -5.5.
`NS(=O)(=O)c1ccc(Cc2ncc(C(F)(F)F)cc2Cl)s1` gave MRP1 act inactive, CD11b adhes inh inactive, MRP resist rev inactive, PTK2B oligo ant inactive, Mac1 fbg enh inactive and Cav3 T inh inactive.
C=C1CCN([C@@H](Cc2ccccc2)C(=O)NCCCc2ccccc2)S(=O)(=O)c2ccccc21 was read as Cav3 T inh -4.47.
